From the supplement of paper PMC11417369
± gives the standard deviation of the averaged measurements. In all, about 25,000 sequences were measured (“ln(normalized median fluorescence intensity)”: median about 8.6, highest 2% from about 10 on). The list comes from a sample in which the highest values are over-represented; it also holds similar and randomly drawn sequences.

System: PfAP2-EXP AP2 domain (GST-tagged)
Test: gcPBM binding intensity (ln(normalized median fluorescence intensity)); higher = stronger DNA binding
Procedure, shortened: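 Binding intensity is defined as the maximum Masliner-normalised natural-log median intensity across replicate spots for either probe orientation. It was measured on an Agilent 4 × 180k array of primer-extended double-stranded 36-bp intergenic genomic probes and negative controls, to which GST-tagged P. falciparum DNA-binding domains made in E. coli were applied for 1 h in 1× PBS with 1% milk, 0.2 mg/ml BSA, 0.5% salmon testes DNA and 0.03% Triton X-100. Detection was by Alexa488 anti-GST antibody and scanning at 488 nm.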

Sequence | gcPBM binding intensity (ln)
TTATATATTTTTATGTGTACTTATATATATATATAT [XGTACX_site6211] | 10 ± 0.13
TATATATATATAGATGCATGCAATTACATATAACAA [TGCATGCA_site118] | 10.2 ± 0.23
AAATATAAAAAAAATATATAATTTTTACATCGAATT [CACACA_negctrl_site544] | 8.24 ± 0.38
TTCTTTTTAATTAATACACACACACCCATATATATA [CACACA_site8719] | 8.83 ± 0.42
TTTTTTTTGTGTATTTGTACATAATATATATATATA [XGTACX_site7092] | 9.68 ± 0.19
TCGAACATTAACATAACACACATATAGATTTATATA [CACACA_site7380] | 8.29 ± 0.42
ATCAAAAATGTTATATATATATATATATATATATAT [TGCATGCA_negctrl_site71] | 10.2 ± 0.45
ATGTACTATAGGCACACACACTCACATATATATATA [CACACA_site5745] | 9.96 ± 0.22
TACATATATAAAAAAACACACACATATATATATATA [CACACA_site8315] | 10.1 ± 0.46
AATGAACAGACGAGCACACACACACCCATATATATA [CACACA_site1018] | 8.85 ± 0.35
AATATATACATATATTGTACATATAGTTTCTTGCAT [XGTACX_site7871] | 8.61 ± 0.33
TAAAATATAATAAAATGTACACGCATGCAATAGAAT [XGTACX_site7434] | 9.99 ± 0.47
TGTATGAAATATATTACACACATATAAAATCTATAT [CACACA_site6514] | 8.35 ± 0.57
ATTTTTATAGAATGAACACACATATTATAGCATTTA [CACACA_site6842] | 8.45 ± 0.38
TTAATATAGATATAACCACACACATACATCTAATTC [CACACA_site8519] | 8.65 ± 0.46
TTTCAAAAATGAGTTACACACACACCGATATATATA [CACACA_site5263] | 8.79 ± 0.61
ATATATAATCATCACACATGCAGCCCTGATGAAAAA [TGCATGCA_site687] | 8.77 ± 0.38
TTGGTATAAAATTATAGTACATAAGGTAAATATAAA [XGTACX_site4698] | 8.56 ± 0.33
TCTTATTCAAACGTAAAACGAAGAAGAAAAAAAAAA [CACACA_negctrl_site149] | 8.49 ± 0.41
ATATATATATATGTCTGTACATAAAAAATAATAAAT [XGTACX_site3122] | 10 ± 0.36
ACATATTTTATTTTTTGTACACATATATTATTTTTT [XGTACX_site6528] | 8.99 ± 0.42
ACATGAATTTATATGTGTACTAACTATATTCTTAAA [XGTACX_site5966] | 8.27 ± 0.25

Sequence | gcPBM binding intensity (ln)
ATATATATATATAAATGTACAGATATATTTTTTATT [XGTACX_site5445] | 10.21 ± 0.078
ATATATATATATATATGTACACATATATATACTCAC [XGTACX_site8043] | 10 ± 0.4
AAAAATTTATTTTTAGGTACACAATTGAATTATTTA [XGTACX_site7008] | 8.16 ± 0.27
TAAATATATATTATATGTACTTATATATATATATAT [XGTACX_site4448] | 9.85 ± 0.3
ATATAATAATAAGGCACACAAATTAAAATATAAAAA [CACACA_site3710] | 8.79 ± 0.35
TATAAATATACACCCACACACATATATATATATATA [CACACA_site3745] | 10.2 ± 0.4
TAGCGTACATTTCATTGTAATCATAAAAAATAAAGA [CACACA_negctrl_site447] | 8.56 ± 0.49
CATTCTACAATAAAAAGTACATATATATATTATATA [XGTACX_site921] | 8.43 ± 0.34
ACCGGTGGAACGTTTTGTACATATATAATAATATAT [XGTACX_site2143] | 8.62 ± 0.5
TAATTTTAAATATCTTCACACATTATATTTTTATAT [CACACA_site5411] | 8.34 ± 0.42
ATATAGAACACCTGTGCATGCAAGTGCTAAAAAATT [TGCATGCA_site213] | 10.175 ± 0.007
TATATACATAAAATTTGTACATATATATATATATAT [XGTACX_site3214] | 10.1 ± 0.51
AAACAAATATATATATGTACTTATAAAAAAAAAAAT [XGTACX_site2211] | 8.54 ± 0.45
AAATAAAAAGTAAAGCGTACAAATGATCAAATAATA [XGTACX_site7898] | 9.04 ± 0.53
ATATATATATATACATGTACATATATACATTATATT [XGTACX_site936] | 9.99 ± 0.45
AAAAAAAAAAAAAAATGTACATATAAATAAATATAT [XGTACX_site7248] | 8.51 ± 0.42
TATTTACAAAAAAAATATAAAAAATATAAAATATAT [CACACA_negctrl_site575] | 8.12 ± 0.31
TAATCAATTCAATATTGTACGATATTTACCTTTAAA [XGTACX_site4678] | 8.89 ± 0.42
AGTATATAAAATACTGTATCGATGGGGGAGGGCGCA [CACACA_negctrl_site1612] | 9.97 ± 0.23
AATAATAAATAAATGTGTACTTAAAAATATTATATT [XGTACX_site3005] | 8.44 ± 0.33
ATATATATATATATTGTACACACATTTATGCATATA [CACACA_site9055] | 10 ± 0.2
TATATATATAAACACACACACACATATATATATATT [CACACA_site8814] | 9.02 ± 0.23

Sequence | gcPBM binding intensity (ln)
ATAGAACTGAATAAATCTATAAATAAATATATATAT [GTGCAC_negctrl_site604] | 9.16 ± 0.23
ATACAATAATATAAATGTACAAATTATATCTTCATT [XGTACX_site8994] | 8.37 ± 0.33
ATTATATATATAAAGTGTACAAAAAAAAAAAAAAAA [XGTACX_site3134] | 8.46 ± 0.33
ATAATATAATATATATGTACACATCCTTTTTGTGTA [XGTACX_site2879] | 8.62 ± 0.4
ATACATTCTAATACGTGTACATATATATATATATAT [XGTACX_site1881] | 10.2 ± 0.28
CATTTAAAATTTGTTTGTACATATATATATATATAT [XGTACX_site6729] | 10.2 ± 0.26
ATAAATCTACACCGCACACAAAAACAACAAATATTA [CACACA_site5396] | 8.64 ± 0.58
TAAGAAAAATATATATGTACACATATATATATATAT [XGTACX_site8542] | 9.97 ± 0.57
CAATTATTGTAATGCATGCACTGAATATAAAAAGAA | 10.3 ± 0.23
TTTTCTTTTAAACATATATATATATATATATATATA [XGTACX_negctrl_site559] | 10.4 ± 0.23
AAAAATATTATAAGCACACATATATATATATATATA [CACACA_site2458] | 10.3 ± 0.28
AAAAAAAAAAAAGAAACACACACATATATATATATA [CACACA_site8525] | 10.1 ± 0.31
TTAACAGTAAAACACAGTACATATATACTTAAAACA [XGTACX_site1930] | 8.59 ± 0.35
TATATATATATATAGGTGCAATATTGAAAAAATATC [GTGCAC_site9535] | 10.3 ± 0.21
AAAAAAAATATATTACAAAACTTAGGATCCTAATAT [CACACA_negctrl_site470] | 8.48 ± 0.39
TAAAGAAATAAATACATACACACATATATATATATA [CACACA_site3363] | 10.2 ± 0.5
TATATATATATATATTGTACTGAACGTTTTTTTTTG [XGTACX_site8060] | 10.2 ± 0.39
GAATAAAGGAGAGGCACACATATATATATATATATA [CACACA_site2452] | 10.2 ± 0.25
AACATATTTTTAAATACACACACATAAAAAAAAAAA [CACACA_site8279] | 8.59 ± 0.5
AATAATATATTTAGGGGTACATAATAATATATTTTA [XGTACX_site8366] | 8.81 ± 0.6
TATTATTTTTTAAATTGTACAATAAATTATAAAAGG [XGTACX_site1162] | 8.41 ± 0.39
TTTAAAAAATTATATTCACACACATACACATATATA [CACACA_site8076] | 8.51 ± 0.59

Sequence | gcPBM binding intensity (ln)
AAATAATAAATATATCGTACAAATATCATATATAAA [XGTACX_site2771] | 8.32 ± 0.38
AGTATACATATATATACACACATATATATATATATA [CACACA_site300] | 10.2 ± 0.34
AGGTGCAAAAATAAAACATGCAAAAATAAAAATGAA [TGCATGCA_site502] | 9.15 ± 0.44
ATATATATAAATATATGTACTAATATATACATATAT [XGTACX_site2289] | 8.22 ± 0.092
TATATATATATATATACACACTATATAATTCAAACA [CACACA_site4712] | 10.1 ± 0.33
ACCATACATACATACACACACACACCCATATATATA [CACACA_site2917] | 8.94 ± 0.45
GTATTCTACAGACACATACACACATATATATATATA [CACACA_site3427] | 10.1 ± 0.22
TAATACCATAACAAGTGTACATAAATAATTATTGTA [XGTACX_site4949] | 8.8 ± 0.44
GATATGTGTATAATATGTACATATATATATATATAT [XGTACX_site6531] | 10.2 ± 0.5
AAAAATAAAAAAAGCACACACATATAAATAAATATA [CACACA_site6968] | 8.69 ± 0.6
TTATACAACAAGAAAATTATAAAATGTAACATATAT [GTGCAC_negctrl_site406] | 8.53 ± 0.42
TATTTTTTCTTAAACACACACATATATATATATAAT [CACACA_site5567] | 8.56 ± 0.39
GTGTTTTTTTTAGATTGTACATATATATATATATAT [XGTACX_site4562] | 10.3 ± 0.33
GTATTTTTTTTAATATGTACATATAAAATATTTTAT [XGTACX_site8329] | 8.96 ± 0.31
AAAAAATGGCTAGTTTGTACACAAAAGTTATTGCAT [XGTACX_site5381] | 8.43 ± 0.33
ATATATTTTAATTGTTGTACATATTAAATAAATAGG [XGTACX_site2311] | 8.47 ± 0.49
TCCATATGCAAACTGGTGCACAAGTAGCTTTTATAT | 8.99 ± 0.3
TTGTATTATTATGTTGCACACATTTTATATAAAATA [CACACA_site3641] | 9.06 ± 0.31
ATATAACACAAGGGCACACATATACCTTTCCTTTTT [CACACA_site412] | 8.77 ± 0.36
TACATACAGAAACACACACACACATATATATATATA [CACACA_site2919] | 10 ± 0.28
TAATTAAAATCATATACACACCCATATATATATATA [CACACA_site8524] | 10 ± 0.25
TAATAATTAATTAATATAATATTTTTTCATAATTAT [XGTACX_negctrl_site602] | 8.22 ± 0.4
